APOBEC3G inh – inhibitors of human APOBEC3G DNA deaminase; Q9HC16; recombinant A3G, ssDNA deamination FAM/TAMRA fluorescence; inhibition, % at 20 µM; actives 0.28% (n = 330,000);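 active = inhibition of at least 40% at 20 µM, with no more than 30% in the related APOBEC3A deaminase screen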;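 note: plate controls were DMSO wells with A3G for no effect and wells lacking A3G enzyme for full effect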
Target sequence (Q9HC16 whole entry, looked up): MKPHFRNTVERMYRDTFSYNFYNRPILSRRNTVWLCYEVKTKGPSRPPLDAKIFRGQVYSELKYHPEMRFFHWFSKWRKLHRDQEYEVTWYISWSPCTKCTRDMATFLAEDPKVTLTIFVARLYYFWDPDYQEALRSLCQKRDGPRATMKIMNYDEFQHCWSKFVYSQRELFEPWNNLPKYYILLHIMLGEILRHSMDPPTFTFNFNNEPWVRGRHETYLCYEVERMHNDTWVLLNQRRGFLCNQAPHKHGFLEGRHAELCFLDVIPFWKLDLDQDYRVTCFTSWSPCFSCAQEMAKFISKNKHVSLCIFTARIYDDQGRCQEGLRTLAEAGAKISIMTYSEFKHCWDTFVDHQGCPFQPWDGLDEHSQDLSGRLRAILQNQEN
APOBEC3A inh – inhibitors of human APOBEC3A DNA deaminase | P31941 | AID 493011 | actives 0.41% (n = 330,000) | recombinant A3A, FAM/TAMRA ssDNA deamination fluorescence | inhibition, % at 20 µM;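 active = at least 40% inhibition at 20 µM here, with at most 30% in a related deaminase screen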;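 note: plate controls were A3A with DMSO for no effect and wells lacking A3A enzyme for full effect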
Target sequence (P31941 whole entry, looked up): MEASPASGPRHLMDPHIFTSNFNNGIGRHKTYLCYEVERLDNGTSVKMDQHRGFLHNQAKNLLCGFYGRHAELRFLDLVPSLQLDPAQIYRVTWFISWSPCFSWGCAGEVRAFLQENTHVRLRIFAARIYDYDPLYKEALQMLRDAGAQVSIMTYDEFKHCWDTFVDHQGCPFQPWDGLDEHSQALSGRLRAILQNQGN
GRK2 aptamer HTS – human GRK2 inhibition via aptamer displacement; bead flow cytometry, FAM-aptamer displacement from GRK2; inhibition of aptamer binding, % at 10 µM; actives 0.59% (n = 330,000); AID 488847;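 active = inhibition of aptamer binding above 40%, roughly 3 SD of noise, on plates passing a quality check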;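 note: median bead fluorescence of bound FAM aptamer so fluorescent compounds give negative values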
VLA-4 inh – inhibition in a human VLA-4 binding assay; P13612; VLA-4 expressing cells, ligand binding flow cytometry; inhibition, % (about 7 µM as worked out from the volumes in the protocol); actives 0.2% (n = 330,000); AID 2557; in the data active = inhibition above about 50%
GRK2 inh confirm – human GRK2 inhibition confirmation, cherry pick 1; shares compounds with GRK2 aptamer HTS; bead-bound GRK2, FAM-aptamer displacement, flow cytometry; aptamer displacement, % at 10 µM; actives 4% (n = 2,000); AID 504451;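 active = aptamer displacement above 40%, near three times the noise of non-fluorescent compounds, on plates passing quality checks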;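 note: negative values mostly reflect intrinsic compound fluorescence rather than true enhancement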
Aptamer quench – counter-screen for GRK2 aptamer inhibitors: fluorescent aptamer quenchers | shares compounds with GRK2 aptamer HTS | Fluorescent RNA aptamer beads, quenching, flow cytometry; active compounds read high | 110 tested, under 10 active | fluorescence change (kMESF span), kMESF (no concentration beside the values);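 active = compounds whose bead fluorescence drops by more than 37 kMESF across the dose range, marking them as dye quenchers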
FAM quench CP1 – counter-screen for GRK2 aptamer inhibitors: fluorescent aptamer quenchers | Carboxyfluorescein RNA aptamer on beads, flow cytometry quenching; active compounds read low | AID 504580 | shares compounds with GRK2 aptamer HTS | fluorescence response (% of DMSO), % at 10 µM | 2,000 tested, under 10 active;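 active = compounds that quench the bead-bound fluorescent RNA probe, cutting fluorescence to under half of the solvent control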;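 note: counterscreen run without GRK2 so only probe quenching by compound is measured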
GRK2 CP2 – human GRK2 inhibition confirmation, cherry pick 2; shares compounds with GRK2 aptamer HTS; bead-bound GRK2, FAM-aptamer displacement, flow cytometry; inhibition of aptamer binding, % at 10 µM; 360 tested, under 10 active; AID 504782;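 active = inhibition of aptamer binding above 40%, about triple the noise seen with nonglowing compounds, on plates passing quality control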;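 note: negative values mostly come from compounds that fluoresce themselves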
FAM quench CP2 – counter-screen for GRK2 binding hits: quenchers of fluorescent RNA aptamer; shares compounds with GRK2 aptamer HTS; carboxyfluorescein RNA aptamer beads, flow cytometry quenching; active compounds read low; fluorescence response vs DMSO, % at 10 µM; 360 tested, under 10 active; AID 588494;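 active = response vs DMSO under 50%, meaning signal dropped by over half, treated as fluorescence quencher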;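 note: labelled aptamer on streptavidin beads without GRK2 as a quench counter-screen; 100% = bead fluorescence of DMSO wells and lower means quenching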
The depositor's hits bear a star; i = inactive; . = no result given. Most compounds without a hit are left out; they make up all but 1.4% or so of the library.

SMILES | APOBEC3G inh | APOBEC3A inh | GRK2 aptamer HTS | VLA-4 inh | GRK2 inh confirm | FAM quench CP1 | others
COC(=O)c1c2c(nc3ccccc13)CCC2 | 1.3 | 3.8 | 10.0 | 35.3 | . | .
Cc1ccc(-c2nn(-c3ccccc3)cc2/C=C/C(=O)OCC(=O)NC2CC2)o1 | -8.9 | -0.6 | 78.0* | -3.0 | -4.8 | 101.9
O=C(Nc1cccc(-c2ccc(N3CCOCC3)nn2)c1)c1ccc(F)cc1F | 2.7 | 1.7 | 0.0 | 0.2 | 6.6 | 99.5
CC[C@@H]1CC=C[C@H]2[C@H]1C(=O)N(Cc1ccccc1)[C@H]2c1ccc(C(F)(F)F)cc1 | -0.6 | 0.7 | 1.0 | 1.6 | . | .
Cc1cc2ccccc2n1CCNC(=O)C1CCCC1 | 2.6 | -0.3 | 99.0* | -1.8 | -0.7 | 100.4 | GRK2 CP2=-1.1;FAM quench CP2=99.0
CCOc1ccc(C(=O)N(Cc2ccccc2)c2cccc(C)c2)cc1OC | -9.1 | 11.7 | 25.0 | 4.8 | . | .
Cc1c(C)c2ccc(OC(C)C(=O)NCCCN3CCOCC3)c(C)c2oc1=O (stereo not drawn) | -2.8 | -0.6 | 0.0 | -3.4 | -0.4 | 100.6
Cc1ccc(NC(=O)c2nc[nH]c2C(=O)NCCCCNC(=O)c2[nH]cnc2C(=O)Nc2ccc(C)cc2)cc1 | -9.2 | -2.8 | 4.0 | 4.2 | . | .
Cc1ccccc1Nc1nc(NCc2ccco2)c2ccccc2n1 | 0.3 | 6.8 | 0.0 | 2.0 | . | .
COc1ccccc1/C=C/C(=O)OCC(=O)N1CCc2ccccc21 | -10.6 | -4.9 | 95.0* | 46.2 | -3.8 | 101.8
O=C(Nc1nccs1)C(c1ccccc1)N1CCCCC1 (stereo not drawn) | -3.3 | -0.8 | 61.0* | -4.7 | -4.6 | 98.4
Cc1cc(C)cc(NC(=S)/C(=C(\[O-])c2ccc(Cl)cc2Cl)[n+]2ccc(C(C)(C)C)cc2)c1 | -6.2 | -9.0 | 41.0* | -13.6 | -3.7 | 100.8
CC(NC(=O)COC(=O)Cc1ccc(-c2ccccc2)cc1)c1ccccc1 (stereo not drawn) | -2.2 | 0.9 | 0.0 | 27.5 | 1.1 | 21.9*
CC(C(=O)O)n1c2ccccc2c2cnn(C)c(=O)c21 (stereo not drawn) | -1.6 | 5.1 | 95.0* | 2.8 | 3.1 | 105.5
CCOC(=O)C1CCN(CC(=O)Nc2c(C(=O)OC)[nH]c3cccc(C)c23)CC1 | -4.9 | -3.0 | 54.0* | 13.0 | -4.0 | 98.2
O=C1NCCN(Cc2ccc(-c3ccccc3)cc2)C1CC(=O)N1CCN(CCO)CC1 (stereo not drawn) | -4.6 | 0.2 | 100.0* | 4.0 | 0.1 | 81.5
COc1ccc(Cc2c(O)nc(SC)n(C(C)=O)c2=O)cc1 | -0.1 | 2.8 | 100.0* | -21.7 | -0.9 | 102.6
COc1ccccc1CN(C)C(=O)C1COc2ccccc2O1 (stereo not drawn) | -5.3 | -0.1 | 4.0 | 19.1 | 2.0 | 99.2
COc1ccc(CCNC(=S)Nc2ccc(OC)cc2)cc1 | -7.9 | -1.4 | 52.0* | 2.8 | -8.0 | 96.1
COc1ccc(CCn2c(=N)c(C(=O)NC3CCCCC3)cc3c(=O)n4ccccc4nc32)cc1 | -7.6 | -3.7 | 4.0 | 6.4 | . | .
COc1cccc(N2CCN(C(=S)Nc3ccc(F)cc3)CC2)c1 | -7.3 | -5.7 | 1.0 | 13.3 | . | .
CN(C)C(=O)CSc1nnc(CCN)o1 | -0.1 | -0.1 | 0.0 | 21.6 | . | .
O=C(NCCCN1CCOCC1)c1sc2cc(Cl)ccc2c1Cl | -8.1 | 0.0 | 0.0 | -0.2 | . | .
CCn1c(=O)c2cc(C(=O)NCCCOC)sc2c2ccccc21 | -8.7 | -3.0 | 0.0 | 0.9 | . | .
COc1cccc(C2c3[nH]c4ccccc4c3CCN2C(=O)c2ccccc2F)c1OC (stereo not drawn) | -7.3 | -1.9 | 50.0* | -2.6 | 1.7 | 98.0
SMILES | APOBEC3G inh | APOBEC3A inh | GRK2 aptamer HTS | VLA-4 inh | GRK2 inh confirm | FAM quench CP1 | others
CN(C)CCCN(C(=O)CCSc1ccccc1)c1nc2cc3c(cc2s1)OCO3 | 0.4 | 3.4 | 68.0* | 4.5 | -9.5 | 101.5
Cc1c(Cc2ccc3c(c2)OCO3)sc(NC(=O)c2cccc3ccccc23)c1C(N)=O | 12.8 | -0.7 | 0.0 | -34.0 | . | .
CCc1ccc(/C(C)=N/NC(=O)CNC(=O)/C=C/c2ccco2)cc1 | 65.0 | 38.8 | 42.0* | 0.7 | 12.4 | 91.4
O=C(CSc1n[nH]c(-c2ccc(Br)cc2)n1)N1CCOCC1 | -6.0 | -2.6 | 20.0 | 1.5 | -1.9 | 100.8
Cc1cccc(C(=O)N2CCC(N3CCC(C(=O)N4CCOCC4)CC3)CC2)c1 | -7.2 | -0.3 | 1.0 | -13.3 | . | .
C#CCOCCOCCOCCNc1nc(N2CCN(C(=O)CCCCCCCCCCNC(=O)[C@@H]([C@H](C)O)n3cc(C)nn3)CC2)nc(N2CCN(C(=O)CCCCCCCCCCNC(=O)[C@@H]([C@H](C)O)n3cc(C)nn3)CC2)n1 | 11.7 | 5.2 | 52.0* | -13.6 | 5.0 | 101.9
CC(C)C(NC(=O)c1ccc(C(C)(C)C)cc1)C(=O)NCC(c1ccccc1)N(C)C (stereo not drawn) | -3.0 | -2.2 | 2.0 | -2.7 | . | .
Cc1ccc(-c2csc(NC(=O)CN3CCC(C(N)=O)CC3)n2)cc1 | -4.7 | -4.0 | 0.0 | 15.0 | . | .
C[C@@H](NC(=O)c1[nH]cnc1C(=O)Nc1cccc(Cl)c1)c1ccccc1 | -9.1 | -4.0 | 0.0 | 21.5 | -2.1 | 100.2
CCCOc1ccc(CN(C(=O)c2cccc(OC)c2)C2CCS(=O)(=O)C2)cc1 (stereo not drawn) | -3.7 | -1.1 | 99.0* | -1.9 | 1.5 | 96.8
Cc1cccc(NC(=O)CCC(=O)N/N=C/c2ccc(O)cc2O)c1 | -9.8 | -4.6 | 56.0* | -0.2 | 1.5 | 104.8
O=C(NCc1ccc2c(c1)OCO2)c1ccc(CSCc2ccc(Cl)cc2)o1 | -1.5 | 0.2 | 51.0* | 10.9 | . | . | GRK2 CP2=-21.9;FAM quench CP2=105.0
O=C(NCCCN1CCN(c2ccccc2F)CC1)Nc1ccc(F)cc1 | -9.5 | 1.4 | 0.0 | -19.2 | -1.1 | 100.6
CCC(=O)N1CCc2cc(S(=O)(=O)CCC(=O)NCc3ccc(OC)cc3)ccc21 | -2.8 | 0.2 | 4.0 | 14.6 | . | .
CCOCCCN(C(=O)CNC(=O)c1ccco1)C(C(=O)NC1CCCC1)c1ccccc1C (stereo not drawn) | -1.9 | 2.7 | 56.0* | 5.4 | 0.9 | 104.5
C/C=C\C(=O)Nc1cccc(C2=NOC3(C2)C[C@@H](C(N)=O)N(C(=O)C2(C)CC2)C3)c1 (stereo partly drawn) | 5.9 | 4.1 | 1.0 | -11.1 | . | .
Cc1ccc(S(=O)(=O)Nc2cc(Cl)c(O)c3ncccc23)cc1 | 4.4 | -5.5 | 55.0* | -11.8 | . | . | GRK2 CP2=-30.3;FAM quench CP2=111.0
CNc1cc(N2CCN(S(=O)(=O)N(C)C)CC2)ccc1[N+](=O)[O-] | -8.7 | -6.6 | 73.0* | -0.6 | 3.5 | 94.1
COCc1cc(N2CCOCC2)nc(SCc2ccc(Cl)cc2)n1 | -9.4 | -4.8 | 1.0 | 0.0 | . | .
CCOc1ccccc1N(C)C(=O)CCS(=O)(=O)c1ccc2c(c1)NC(=O)CO2 | -2.3 | 2.2 | 0.0 | -5.2 | . | . | GRK2 CP2=i;FAM quench CP2=107.0
O=C(c1cccc(F)c1)N1CCN(c2cccc(C(F)(F)F)c2)CC1 | 3.0 | -1.6 | 60.0* | -19.1 | 0.7 | 94.3

Screens from PubChem.
